This note sets out measurements from PubChem BioAssay.

Results filed as inconclusive are left out. Active and inactive are the calls of the source. Unless noted, the limit is not given here; nearly all actives have AC50 up to about 30 µM.

The nature of test [1]: viability loss in pontine glioma line – cell-based, SU-DIPG-XIII, MIPE4.0, CellTiter-Glo, qHTS, dose response (AID 1347061; cut-off not given, nearly all actives have AC50 up to about 37 µM;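 also: cells exposed to compound for 48 hours before readout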). The note with it: CellTiter-Glo ATP luminescence. (Cellular ATP, detected with luciferase, serves as a proxy for viable cell number.)
Test [2] can be described thus: viability loss in pontine glioma line – cell-based, JHH-DIPG-1, MIPE4.0, CellTiter-Glo, qHTS, dose response (AID 1347062; cut-off not given, nearly all actives have AC50 up to about 27 µM;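 as to AC50: cells exposed to compound for two days before readout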). The note with it: JHH-DIPG-1 viability, CellTiter-Glo ATP luminescence.
Test [3] is described as follows: viability loss in pontine glioma line – cell-based, SU-DIPG-IV, MIPE4.0, CellTiter-Glo, qHTS, dose response (AID 1347063).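 Also: compound exposure lasted 48 hours before the viability readout.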 The note with it: CellTiter-Glo ATP luminescence.
Test [4] can be described thus: viability loss in pontine glioma line – cell-based, SU-DIPG-XIII, MIPE5.0, CellTiter-Glo, qHTS, dose response (AID 1347064; cut-off not given, nearly all actives have AC50 up to about 23 µM;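 as to AC50: cells exposed to compound for 48 hours before the viability read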). The following applies: CellTiter-Glo ATP luminescence.
The nature of test [5]: viability loss in pontine glioma line – cell-based, SU-DIPG-XXV, MIPE5.0, CellTiter-Glo, qHTS, dose response (AID 1347065; cut-off not given, nearly all actives have AC50 up to about 26 µM;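 also: cells exposed to compound for 48 hours before ATP readout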). The following applies: CellTiter-Glo ATP luminescence.
Test [6] is described as follows: growth inhibition of DIPG cells – cell-based, MIPE4.0 library, CellTiter-Glo luminescence, qHTS (AID 1347066).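 Also: cells exposed to compound for 48 hours before readout.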 The following applies: SU-DIPG-VI viability, CellTiter-Glo ATP luminescence.
A short description of test [7]: JHH-DIPG-1 glioma cell viability, MIPE5.0 library, CellTiter-Glo luminescence, qHTS (AID 1347067; cut-off not given, nearly all actives have AC50 up to about 26 µM;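 also: cells exposed to compound for 48 hours before readout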). The following applies: JHH-DIPG-1 glioma viability, CellTiter-Glo ATP luminescence.
A short description of test [8]: growth inhibition of DIPG cells – cell-based, MIPE5.0 library, qHTS (AID 1347068; cut-off not given, nearly all actives have IC50 up to about 30 µM;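 as to IC50: cells exposed to compound for 48 hours before viability readout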). The following applies: SU-DIPG-XXV viability.

Take `c1cc(-c2cnn3cc(-c4ccc(OCCN5CCCCC5)cc4)cnc23)ccn1`: the half-maximal activity concentration (AC50) (in general, the concentration giving half of the maximal activity seen) in test [1] was 23.5 µM (active); in test [2], 10.5 µM (active); in test [3], 10.5 µM (active); in test [4], 13.2 µM (active); in test [5], 11.8 µM (active); in test [6] it was 23.5 µM (active). Further, the AC50 in test [7] was 14.8 µM (active). Further, the 50% inhibitory concentration (IC50) – broadly, the concentration needed to halve the response being measured – in test [8] is 11.8 µM (active).
Take `Cc1nnc(C(C)C)n1C1C[C@H]2CC[C@@H](C1)N2CC[C@H](NC(=O)C1CCC(F)(F)CC1)c1ccccc1` (some centres not stated): the compound was classed as inactive in test [1], in test [2], in test [3] and in test [6].
For the compound `O=C(NNC(=O)c1ccc(CNS(=O)(=O)c2ccc(F)c(Cl)c2)cc1)c1ccccc1`, the compound was called inactive in test [1], in test [2], in test [3] and in test [6].
With `O=C(O)[C@H]1O[C@H](Oc2cc3oc(-c4ccccc4)cc(=O)c3c(O)c2O)[C@H](O)[C@@H](O)[C@@H]1O`, the result in test [1], in test [2], in test [3] and in test [6] was inactive.
`CN(N=O)C(=O)N[C@H]1C(O)OC(CO)[C@@H](O)[C@@H]1O` (some centres not stated): the result in test [1], in test [2], in test [3] and in test [6] was inactive.
As to `Nc1nc(F)nc2c1ncn2[C@@H]1O[C@H](CO)[C@@H](O)[C@H]1O`, the concentration at half-maximal activity (AC50) in test [1] was 1.05 µM (active); in test [2] it was 0.59 µM (active); in test [3], 0.264 µM (active); in test [6] it was 0.833 µM (active).
In the case of `c1nc2nc(Nc3ccc(N4CCOCC4)cc3)nc(NC3CCCCC3)c2[nH]1`, the half-maximal activity concentration (AC50) in test [1] is 9.35 µM (active); in test [2], 16.6 µM (active); in test [3], 14.8 µM (active); in test [5], 2.09 µM (active); in test [6], 8.33 µM (active); in test [7], 5.9 µM (active). For the same compound, in test [8], the compound was classed as inactive.
Consider `COC1=C2C[C@@H](C)C[C@H](OC)[C@H](O)[C@@H](C)/C=C(\C)[C@H](OC(N)=O)[C@@H](OC)/C=C/C=C(\C)C(=O)NC(=CC1=O)C2=O`, for which the half-maximal activity concentration (AC50) was 0.372 µM (active) in test [1], 0.296 µM (active) in test [2], 0.526 µM (active) in test [3] and 2.35 µM (active) in test [6].
For `C=C1/C(=C\C=C2/CCC[C@]3(C)[C@@H]([C@H](C)/C=C/[C@H](C)C(C)C)CC[C@@H]23)C[C@@H](O)C[C@@H]1O`, the AC50 in test [1] is 8.33 µM (active); in test [2] it was 0.418 µM (active); in test [3], 5.9 µM (active); in test [5], 18.6 µM (active); in test [6], 23.5 µM (active); in test [7] it was 26.3 µM (active). Moreover, in test [8], the result was inactive.
As to `O=C(O)c1cc(O)c2c(c1)C(=O)c1cccc(O)c1C2=O`, the outcome in test [1], in test [2], in test [3], in test [4], in test [7] and in test [8] was inactive.
On to `CC(=O)N1CCN(c2ccc(OCc3nn(C)c(C)c3-c3cccc4c(CCCOc5cccc6ccccc56)c(C(=O)O)n(Cc5cccnc5)c34)cc2)CC1`, for which the concentration at half-maximal activity (AC50) in test [1] was 9.35 µM (active); in test [2], 1.66 µM (active); in test [3], 1.66 µM (active); in test [6], 1.48 µM (active).
Take `CCC(C)CCCCC(=O)N[C@@H](CCN)C(=O)NC(C(=O)N[C@H](CCN)C(=O)N[C@@H]1CCNC(=O)C([C@@H](C)O)NC(=O)[C@@H](CCN)NC(=O)[C@@H](CCN)NC(=O)[C@@H](CC(C)C)NC(=O)[C@H](Cc2ccccc2)NC(=O)[C@H](CCN)NC1=O)[C@@H](C)O` (some centres not stated): the result in test [1], in test [2], in test [3], in test [5], in test [6] and in test [7] was inactive. In addition, in test [8], the outcome was inactive.
Regarding `Nc1ccn([C@H]2CS[C@@H](CO)O2)c(=O)n1`, the compound was classed as inactive in test [1], in test [2], in test [3] and in test [6].
